Source: ChEMBL document CHEMBL4513216, “Probing the Open Global Health Chemical Diversity Library for Multistage-Active Starting Points for Next-Generation Antimalarials” (ACS Infect Dis, 2020)
Among all 69,000 compounds or so, about 8,600 (12%) showed an effect of 50% or more. The sample holds strong results, similar compounds and a random draw of the others, so the mix is not that of the screen.

test system: Plasmodium berghei; experiment: Screen against P. berghei liver stage (PbLuc), transformed with Luciferase, at 10uM; assay type: functional, HepG2; conditions: tested at 10 uM

Compound	INHIBITION [%]
Cn1cc(CN(Cc2ccccn2)Cc2ccccc2Cl)cn1	-10.4
CC(C)c1cc(C2CCN(C(=O)Cn3cnnn3)CC2)[nH]n1	35.1
CN(Cc1cccnc1)C1CC2(CCN(C(=O)c3cnccn3)CC2)C1	21.7
O=C(CCc1nnc(-c2ccccc2)o1)N1CCN(CC2CC2)CC1	-17
CC(C)CN1C(=O)C2(CCN(CC3CCOCC3)C2)c2ccccc21 (stereo not given)	71.9
CC(=O)Nc1ccc(C(=O)N(C)Cc2cccc(F)c2)s1	39.7
Cc1cnn(CCNCc2ccccc2C#N)c1	51
COc1cccc(NC(=O)N2CC[C@@H]3CN(C)S(=O)(=O)[C@@H]3CC2)c1	55.4
COc1ccc(CN2C[C@@H]3OCCN(C)[C@@H]3C2)cc1	22.9
Cc1cc2n(n1)CC(CNCc1cc(C)on1)CN2 (stereo not given)	26.8
O=C(C1CC1)N1CCC(C(=O)N2CCC(c3ccc(F)cc3)C2)CC1 (stereo not given)	61.9
CC(=O)N1CCC(C(=O)NCc2ncc(-c3ccccc3)o2)CC1	83.2
CN1CCOC[C@H]1c1nc(-c2cccc(F)c2)c[nH]1	9.51
O=C(c1ccco1)N1CCn2cc(CN3CCCC3)nc2C1	25.2
COc1ncc(C2(O)CCN(Cc3ccc(F)c(F)c3)CC2)c(OC)n1	57.5
c1cc(CN2CCC3(CCOCC3COCC3CC3)CC2)ccn1 (stereo not given)	-20.8
COc1ccc(CC2(C(=O)O)CCN(c3nc(C)ncc3C)CC2)cc1	-1.25
CCCn1nc2c(cc1=O)CN(CCS(C)(=O)=O)CC2	70.1
O=C(c1ccc(Br)o1)N1CCN(Cc2ccc(F)cc2)CC1	62.5
CCn1nc(C)c(S(=O)(=O)N(C)c2ccc(Cl)cn2)c1C	0.643
N#Cc1ccc(CNc2cccc(C(=O)N3CCOCC3)c2)cc1	24.2
CC(CNC(=O)c1cnc[nH]1)Oc1ccccc1Br (stereo not given)	57.2
CCCN(CCC)CCNc1c(-c2ccccc2)c(=O)c1=O	49.5
CNC(=O)C1(C)CN(S(=O)(=O)c2cccc(OC)c2)CCO1 (stereo not given)	11.175

Compound	INHIBITION [%]
Cc1nc(C)n(CC2CCCN2CC(=O)Nc2cc(C)on2)n1 (stereo not given)	40.2
CNc1cc(CCNC(=O)C2CCCC2)nc(-c2ccccn2)n1	-9.34
Cc1cc(CN2CCC3(CC2)COC(COc2ccccn2)C3)no1 (stereo not given)	-19.8
O=C(O)C1CCCN(c2nc3c(-c4ccccc4)csc3c(=O)[nH]2)C1 (stereo not given)	36.6
CCN1CCN(c2ncc3c(=O)n(Cc4ccco4)ccc3n2)CC1	67.5
N#Cc1ccc(CN2CCOCC2)cc1	40.6
Cn1cnc(S(=O)(=O)NCCN2CCCCCC2)c1Cl	31.2
COc1ccc(-c2c(C)nn3c(=N)c(C#N)n[nH]c23)cc1	3.19
CN(CC1CCOC1)c1ncc(Br)cn1 (stereo not given)	12.8
CC(CN1CCOCC1)NC(=O)Nc1cccnc1-n1cccn1 (stereo not given)	-31.1
Cc1noc(C(C)N2CCN(Cc3nc(C)c(C)o3)CC2)n1 (stereo not given)	-2.143
COc1ncccc1CN1CC[C@]2(C[C@@H](OCc3ccccn3)CO2)C1	-3.52
O=c1[nH]c2nc(NCC3CCCO3)ncc2c(=O)n1-c1ccc(F)cc1 (stereo not given)	88.8
O=c1c2sccc2nc2n1CCN(Cc1ccc(F)c(F)c1)CC2	31.6
CC(C)Sc1ncccc1C(=O)NCc1cccc(N(C)C)c1	19.6
CC(Cn1ccnc1)NC(=O)NCCc1ccc(Cl)s1 (stereo not given)	-5.25
Cc1cc(C(=O)NCc2cc(C)oc2C)no1	-13
Cn1ncc2c1CN(C(=O)Cc1ccccn1)CC2COCC1CC1 (stereo not given)	64.9
CCNc1cc2c(nn1)CCN(C(=O)CCc1c(C)noc1Cl)C2	0.411
CCOCCNc1nc(C2CCCC2)nc2c1cnn2C	2.3
c1cncc(OCc2nc(C3CC3)nn2-c2ccc3c(c2)OCCO3)c1	25.4
Cc1ccc(S(=O)(=O)N2CCC(S(=O)(=O)c3nncn3C)CC2)cc1C	-0.554
Cc1nn(C)c2nc(N3CCCCC3c3cccnc3)sc12 (stereo not given)	33.1
CC(C)C(=O)N1CCC2(COCc3cnc(-c4cccnc4)nc32)C1 (stereo not given)	17.7

Compound	INHIBITION [%]
CCC(O)Cn1cc(C2=CCN(Cc3ccc(OC)cc3)CC2)cn1 (stereo not given)	-8.97
CN(CC(=O)N1CCCC1Cn1cccn1)Cc1ccccc1 (stereo not given)	48.2
CC1CCN(Cc2ccccc2CNC(=O)C2CNC(=O)N2)CC1 (stereo not given)	13.8
O=C(c1ccco1)N1CC2(CCNCC2)c2cc(Cl)ccc21	51.9
CC(C)N1CC2(CCCN(c3ccnc4ccccc34)C2)CCC1=O (stereo not given)	65.1
COCCC(=O)Nc1ccnc(Oc2ccccc2)c1	-30
Cc1nc(O)cc(C2CCN(Cc3cccc(F)c3F)C2)n1 (stereo not given)	25
O=C(CO[C@@H]1CC[C@H]2[C@H]1OCCN2CC1CCOCC1)N1CCCC1	11.9
COc1ccc2c(c1)CCCN(C(C)C(=O)NC(C)C)C2 (stereo not given)	-9.87
CN(Cc1cccnc1)C1CC2(CCN(C(=O)c3cscn3)CC2)C1	-18.5
O=C(NC1CCN(c2cccc(C(F)(F)F)n2)CC1)C1CC1	29
CC(C)c1noc(CN2CCN(C(=O)c3ccc(F)cc3)CC2)n1	16.8
Cc1nn(C)cc1S(=O)(=O)N(CCc1ccccc1)Cc1ccn(C)n1	26.75
Cc1ccc(C#N)c(N2CCCC(c3nccn3Cc3cscn3)C2)n1 (stereo not given)	56.7
COCC[C@]1(O)CCN(CC(=O)NCc2ccccc2C)C[C@H]1C	46.3
Fc1cnc(N2CC[C@@H]3CN(Cc4ccncc4)CCO[C@@H]3C2)nc1	8.85
Cc1c(C2CCCN(C(=O)Cc3ccccn3)C2)n2c(nc1=O)CCC2 (stereo not given)	34.1
CC(C)c1csc(C(=O)N2CCCC(Cn3cc(CO)nn3)C2)n1 (stereo not given)	40.3
COc1ccccc1N1CCN(C(=O)CCn2ccc(C)n2)CC1(C)C	8.48
O=C1N(CCO)CCCC12CCN(Cc1noc(C3CCCC3)n1)C2 (stereo not given)	22.7
CC(C)(C)c1ccc(-n2ncc3c2CCCC3N)cc1 (stereo not given)	22.6
CC(C)N(C)Cc1n[nH]c2c1CCN(C(=O)c1cc[nH]n1)C2	8.03
